# Assay results reported in PubChem BioAssay (NCI).
# The panel holds about 83,000 compounds, 20% with a hit somewhere; the sample as a whole holds those more often.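 A percent growth of 40 corresponds to 60% growth inhibition; 0 means no net growth; -100 means all cells died. Active threshold: below 10.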 Values without a mark were called inactive. Active and inactive are the calls of the source.
# Experiments:
# Assay in all cases: NCI-60 one-dose screen, 48 h (100 = growth as untreated, 0 = no growth, -100 = all killed)
# Settings in all cases: 10 µM unless noted
# T-47D breast = system: T-47D breast
# BT-549 breast = system: BT-549 breast
# MDA-MB-435 melanoma = system: MDA-MB-435 melanoma
# SW-620 colon = system: SW-620 colon
# MCF7 breast = system: MCF7 breast
# HCT-116 colon = system: HCT-116 colon
# HCC-2998 colon = system: HCC-2998 colon
# KM12 colon = system: KM12 colon
Compound,growth (T-47D breast),growth (BT-549 breast),growth (MDA-MB-435 melanoma),growth (SW-620 colon),growth (MCF7 breast),growth (HCT-116 colon),growth (HCC-2998 colon),growth (KM12 colon)
COc1ccccc1S(=O)(=O)Nc1ccc2c3c(cc(CCC(=O)NCCCCNc4cccc5c4C(=O)N(C4CCC(=O)NC4=O)C5=O)cc13)C(=O)N2C (centres undefined),3.74% (active),-10.9% (active),23.2%,7.68% (active),6.07% (active),46.2%,10.9%,20.2%
CN1C(=O)N2CN3CCCN(C3)CN3C(=S)NC1C23 (centres undefined),105%,117%,106%,101%,95.4%,106%,103%,104%
Nc1nc(N)c2c(n1)NC(c1cccc(Nc3ccnc4cc(C(F)(F)F)ccc34)c1)CC(c1ccc3c(c1)OCO3)=N2 (centres undefined),90.6%,112%,9.59% (active),54.6%,33.3%,39.9%,75.7%,38.6%
COc1cc(-c2ccc(-c3ccc(C(=N)N)cc3)s2)cc(OC)c1OC,55.2%,86.3%,40.4%,20.9%,13.6%,15%,-19.6% (active),23.4%
O=C(NCCCCCCNC(=O)OCc1ccc2c(Cl)cc(Cl)c(O)c2n1)OCc1ccc2c(Cl)cc(Cl)c(O)c2n1,-48.5% (active),-14.4% (active),-82.9% (active),-62.8% (active),-36.7% (active),-54.7% (active),-88.3% (active),-74.6% (active)
COc1ccc2cc(C(=O)N3CCC([C@@H](C)C(=O)NCc4ccc5c(c4)OCO5)CC3)[nH]c2c1,17.3% [50 µM],16% [50 µM],65.9% [50 µM],103% [50 µM],46.8% [50 µM],33.6% [50 µM],83% [50 µM],79.1% [50 µM]
ClC(Cl)c1nc(-c2ccccc2)n2nc(-c3ccccc3)cc2n1,28.5%,77.2%,12%,-35.3% (active),3.37% (active),4.82% (active),-82.1% (active),-32% (active)
C=C1C(=O)O[C@H]2[C@H]1CC/C(CNC(=O)Cc1c[nH]c3ccccc13)=C\CC[C@@]1(C)O[C@@H]21,-9.45% (active),13.6%,7.96% (active),-20.4% (active),17.8%,-11.9% (active),60.4%,47.5%
COCCn1cc(-c2nc(-c3c[nH]c4ncccc34)cs2)c2ccccc21,4.79% (active),43.2%,7.74% (active),68.6%,9.03% (active),66.5%,34.4%,16.4%
COc1ccc(-c2cc(C(=O)N3N=C(c4ccc(N)cc4)CC3c3ccc(Cl)cc3)c3ccccc3n2)cc1 (centres undefined),47.4%,8.43% (active),-12.9% (active),29.2%,13.9%,15.6%,21.5%,20.7%
O=C(Nc1nc(Cl)nc(Nc2ccc(N3CCOCC3=O)cc2)n1)c1ccc(Cl)s1,71.7%,106%,96.4%,76.1%,59.1%,84.3%,82.3%,90.6%
O=C(/C=C/C12c3ccccc3C(c3ccccc31)C1C(=O)NC(=O)C12)c1ccc(I)cc1 (centres undefined),38.9%,46.1%,31.2%,25%,16.5%,35.8%,100%,57.8%
COC12C=C/C(=C(/C(=O)OCCSc3ccnn3C)C(=O)CCCCCCCCC3(OC)C=C/C(=C(/C(=O)OCCSc4ccnn4C)C(=O)CCCCCCCC1)O3)O2,33.2%,-22.7% (active),-3.93% (active),18.5%,14.7%,-38.5% (active),-86.1% (active),-57.6% (active)
O=C(NCCNC(c1ccccc1)C(NCCNC(=O)c1ccccc1)c1ccccc1)c1ccccc1 (centres undefined),97.8%,96.4%,114%,57.8%,70.7%,53.8%,105%,100%
FC(F)(F)c1[nH]ncc1-c1nc2ccc3[nH]ncc3c2c2c1CCCC2,0% (active),-24% (active),32.1%,7.83% (active),1.69% (active),1.68% (active),5.29% (active),11.1%
CCCCCCCCn1ccc2cc(NC(=O)CN3CCN(c4cc(C)nc(Cl)n4)CC3)ccc21,67.8%,75%,84.1%,95.3%,75.4%,79.2%,106%,91.9%
O=C(c1c[nH]c2ccccc12)c1n[nH]c(=S)n1-c1ccc([N+](=O)[O-])cc1,40.4%,117%,104%,100%,63.3%,90.3%,58.5%,67.4%
CNCCCNc1nc2ccccc2c2c(=O)c3cc(Cl)ccc3sc12,48.5%,92.4%,-18.5% (active),-87% (active),-77.3% (active),-92.1% (active),-89.8% (active),-24.6% (active)
N#Cc1c(-c2ccccc2)nc2c(c(-c3ccccc3)nn2-c2ccccc2)c1-c1ccc(N2CCCCC2)cc1,94.5%,104%,99.9%,99.2%,100%,94.2%,107%,103%
Fc1ccc(/C=C/[C@@H]2C[C@@H](F)CCO2)cc1,101%,100%,97.9%,90.2%,91.3%,82.2%,60.6%,105%
CC1(C)CC(=O)C2=C(C1)C(c1ccc(Cl)cc1)n1ncc(C#N)c1N2 (centres undefined),85.8%,103%,103%,99.3%,95.4%,98.4%,107%,110%
O=C(O)CC(C(=O)O)/C(=C\c1ccccc1)c1ccccc1 (centres undefined),93.1%,122%,115%,103%,94.7%,119%,108%,108%
COC(=O)c1ccc2c(c1)c1c(C)c3cnccc3c(C)c1n2C,-21.6% (active),-4.33% (active),6.89% (active),-6.12% (active),-37.1% (active),-59.8% (active),1.42% (active),1.9% (active)
COC(=O)c1c2c(c[n+]([O-])c1C)C(=O)C=C(NCc1ccccc1)C2=O,-47.7% (active),-87.3% (active),-86.5% (active),-78.9% (active),-57.3% (active),-79.5% (active),-89.5% (active),-83.2% (active)
COc1ccc(-c2cn(Cc3cc4ccccc4s3)nn2)cc1OCCN1CCCCC1,85.1%,74.8%,69.6%,90.9%,60.6%,75.9%,57.4%,87%
Cc1ccc(S(=O)(=O)OC[C@]23CCC(C)(C)C[C@H]2C2=CC[C@@H]4[C@@]5(C)CCCNC(C)(C)[C@@H]5CC[C@@]4(C)[C@]2(C)CC3)cc1,1.19% (active),88.2%,31%,-71.3% (active),23.8%,-83% (active),-12.3% (active),-1.94% (active)
CCN(CC)CCOc1ccc2c(-c3ccccc3)c(-c3ccc(OC)cc3)c(=O)oc2c1,51.4%,90.6%,41.3%,39.4%,61.3%,30%,90.9%,60.4%
Cc1c(O)cc(-c2cnc(N/N=C/c3ccccc3)s2)c(O)c1C,29.7%,72.8%,95.5%,113%,72.3%,96.2%,131%,90.7%
